Measurements taken from PubChem BioAssay AID1159580 (chemical genetic matrix, 2015).
“And” between values parts separate entries of the source, which are not always exact repeats. Equal values may be shown once. In all, about 5,500 compounds went through this assay and about 2,000 (36%) were called active. Inconclusive results (about 18%) are left out. Rule as the data show it: active = normalized growth mostly below about 0.91 (no sharp cut-off); inconclusive = no clear call, values can overlap the other calls; inactive = mostly above about 0.92. This is one part of the list.

Test: chemical genetic growth profiling, strain panel (AID 1159580);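 also: tested at 20 µM; growth read once vehicle control cultures reached saturation at 30 °C; 1 = growth at the plate median or of vehicle wells; lower values mean less growth of the strain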
Conditions: S. cerevisiae deletion strains, growth OD

Measured: normalized growth

CC(CCC(=O)O)[C@H]1CCC2C3C[C@H](O)[C@@H]4C[C@H](O)CC[C@]4(C)C3CC[C@@]21C (stereo partly specified)
inactive: locus YAL021C, strain ccr4, hits give low values 0.977 | locus YAL026C, strain drs2, hits give low values 1.01 | locus YAL030W, strain snc1, hits give low values 0.984 | locus YBL061C, strain skt5, hits give low values 0.989 | locus YBR009C, strain hhf1, hits give low values 0.97 | locus YBR021W, strain FUR4, hits give low values 1.01 | locus YBR023C, strain chs3, hits give low values 0.982 | locus YBR171W, strain sec66, hits give low values 0.996 | locus YBR229C, strain ROT2, hits give low values 1.02 | locus YBR231C, strain swc5, hits give low values 1.01 | locus YBR279W, strain paf1, hits give low values 1 | locus YCL011C, strain gbp2, hits give low values 0.97 | locus YCL016C, strain dcc1, hits give low values 0.96 | locus YCL029C, strain bik1, hits give low values 1.04 | locus YCL069W, strain vba3, hits give low values 0.985 | locus YCR088W, strain abp1, hits give low values 0.993 | locus YDL005C, strain med2, hits give low values 0.973 | locus YDL035C, strain GPR1, hits give low values 1.04 | locus YDL040C, strain nat1, hits give low values 0.986 | locus YDL074C, strain BRE1, hits give low values 1.04 | locus YDL101C, strain DUN1, hits give low values 1.02 | locus YDL185W, strain tfp1, hits give low values 1.03 | locus YDL192W, strain arf1, hits give low values 1.04 | locus YDR001C, strain nth1, hits give low values 0.976 | locus YDR069C, strain doa4, hits give low values 0.983 | locus YDR101C, strain arx1, hits give low values 1.04 | locus YDR137W, strain rgp1, hits give low values 0.957 | locus YDR159W, strain sac3, hits give low values 1.05 | locus YDR162C, strain NBP2, hits give low values 1.01 | locus YDR195W, strain ref2 0.957 | locus YDR297W, strain sur2, hits give low values 0.988 | locus YDR318W, strain mcm21, hits give low values 1.02 | locus YDR334W, strain swr1, hits give low values 0.99 | locus YDR335W, strain msn5, hits give low values 0.979 | locus YDR388W, hits give low values 1.02 | locus YDR392W, strain spt3, hits give low values 0.88 | locus YDR502C, strain sam2, hits give low values 1.04 | locus YEL003W, strain gim4, hits give low values 1.01 | locus YEL037C, strain rad23, hits give low values 0.985 | locus YEL061C, strain CIN8 (second series), hits give low values 0.987 | locus YEL061C, strain CIN8, hits give low values 1.02 | locus YER015W, strain faa2, hits give low values 0.987 | locus YER016W, strain bim1, hits give low values 0.981 | locus YER110C, hits give low values 1.03 | locus YER111C, strain swi4, hits give low values 0.974 | locus YER155C, strain BEM2 (second series), hits give low values 1 | locus YER155C, strain BEM2, hits give low values 1.02 | locus YER167W, strain BCK2, hits give low values 1.04 | locus YFR010W, strain ubp6, hits give low values 1.01 | locus YGL078C, strain dbp3, hits give low values 1.02 | locus YGL086W, strain mad1, hits give low values 1.04 | locus YGL167C, strain pmr1, hits give low values 0.957 | locus YGL173C, strain kem1, hits give low values 1 | locus YGL227W, strain vid30, hits give low values 0.994 | locus YGL240W, strain doc1, hits give low values 1.02 | locus YGL248W, strain PDE1, hits give low values 1.02 | locus YGL253W, strain hxk2, hits give low values 1.02 | locus YGR135W, strain pre9, hits give low values 1.05 | locus YGR252W, strain gcn5, hits give low values 1 | locus YHR013C, strain ard1, hits give low values 0.935 | locus YHR027C, strain rpn1, hits give low values 0.965 | locus YHR030C, strain SLT2, hits give low values 1.02 and 1.06 | locus YHR079C, strain IRE1 (second series), hits give low values 1.02 | locus YHR079C, strain IRE1, hits give low values 1.04 | locus YHR094C, strain hxt1, hits give low values 1.02 | locus YHR129C, strain ARP1, hits give low values 1.03 | locus YHR142W, strain chs7, hits give low values 0.958 | locus YHR200W, strain rpn10, hits give low values 1.03 | locus YIL066C, strain RNR3, hits give low values 1 | locus YIL073C, strain SPO22, hits give low values 1.1 | locus YIL125W, strain kgd1, hits give low values 1.03 | locus YIR030C, strain dcg1, hits give low values 1.02 | locus YJL092W, strain hpr5, hits give low values 0.99 | locus YJL095W, strain BCK1 (second series), hits give low values 0.99 | locus YJL095W, strain BCK1, hits give low values 1.08 and 1.04 | locus YJL115W, strain asf1, hits give low values 0.977 | locus YJL129C, strain trk1, hits give low values 0.979 | locus YJL134W, strain LCB3, hits give low values 1.03 | locus YJL154C, strain vps35, hits give low values 0.987 | locus YJL164C, strain tpk1, hits give low values 0.95 | locus YJL166W, strain qcr8, hits give low values 1 | locus YJL168C, strain set2, hits give low values 1.03 | locus YJL187C, strain SWE1 (second series), hits give low values 1.06 | locus YJL187C, strain SWE1, hits give low values 0.993 | locus YJR043C, strain POL32, hits give low values 1.04 | locus YJR066W, strain TOR1, hits give low values 1 | locus YKL009W, strain mrt4, hits give low values 0.994 | locus YKL068W, hits give low values 1.01 | locus YKL085W, strain MDH1 (second series), hits give low values 1.02 | locus YKL085W, strain MDH1, hits give low values 1.02 | locus YKL160W, strain elf1, hits give low values 0.948 | locus YKL190W, strain CNB1, hits give low values 1.07 | locus YKR001C, strain vps1, hits give low values 1.06 | locus YKR026C, strain gcn3, hits give low values 0.996 | locus YKR091W, strain srl3, hits give low values 0.973 | locus YLL001W, strain dnm1, hits give low values 0.932 | locus YLL026W, hits give low values 0.986 | locus YLL041C, strain sdh2, hits give low values 0.984 | locus YLR027C, strain aat2, hits give low values 1 | locus YLR039C, strain RIC1, hits give low values 1.08 | locus YLR058C, strain SHM2, hits give low values 1.02 | locus YLR102C, strain apc9, hits give low values 1.03 | locus YLR113W, strain HOG1, hits give low values 1.02 | locus YLR221C, strain rsa3, hits give low values 1.03 | locus YLR258W, strain gsy2, hits give low values 0.962 | locus YLR262C, strain YPT6 (second series), hits give low values 0.984 | locus YLR262C, strain YPT6, hits give low values 1.17 | locus YLR268W, strain sec22, hits give low values 1.06 | locus YLR320W, strain mms22, hits give low values 1.02 | locus YLR330W, strain CHS5, hits give low values 1.06 | locus YLR342W, strain FKS1 (second series), hits give low values 1.04 | locus YLR342W, strain FKS1, hits give low values 0.989 | locus YLR357W, strain rsc2, hits give low values 1 | locus YLR370C, strain arc18, hits give low values 0.981 | locus YLR371W, strain rom2, hits give low values 1.03 | locus YLR384C, strain iki3, hits give low values 0.964 | locus YLR418C, strain cdc73, hits give low values 1.05 | locus YML016C, strain PPZ1, hits give low values 1.02 | locus YML032C, strain rad52, hits give low values 1.01 | locus YML120C, strain ndi1, hits give low values 0.96 | locus YML124C, strain tub3, hits give low values 1.02 | locus YMR058W, strain fet3, hits give low values 0.997 | locus YMR078C, strain ctf18, hits give low values 1.03 | locus YMR125W, strain sto1, hits give low values 0.978 | locus YMR129W, hits give low values 1.02 | locus YMR205C, strain PFK2, hits give low values 0.993 | locus YMR223W, strain ubp8, hits give low values 1.03 | locus YMR231W, strain pep5, hits give low values 0.993 | locus YMR263W, strain SAP30, hits give low values 1.04 | locus YMR307W, strain GAS1, hits give low values 1.1 | locus YNL067W, strain RPL9B, hits give low values 1.09 | locus YNL071W, strain lat1, hits give low values 0.991 | locus YNL183C, strain NPR1, hits give low values 0.999 | locus YNL209W, strain ssb2, hits give low values 0.978 | locus YNL233W, strain BNI4, hits give low values 1.08 | locus YNL248C, strain rpa49, hits give low values 1.03 | locus YNL250W, strain rad50, hits give low values 1.03 | locus YNL271C, strain bni1, hits give low values 1.02 | locus YNL298W, strain CLA4, hits give low values 1 | locus YNL307C, strain MCK1, hits give low values 1.03 | locus YNL322C, strain KRE1 (second series), hits give low values 0.982 | locus YNR049C, strain mso1, hits give low values 0.989 | locus YNR052C, strain pop2, hits give low values 1.02 | locus YOL012C, strain htz1 0.914 | locus YOL147C, strain pex11, hits give low values 1.03 | locus YOR001W, strain rrp6, hits give low values 1.02 | locus YOR061W, strain CKA2, hits give low values 1.02 | locus YOR069W, strain VPS5, hits give low values 1.02 | locus YOR070C, strain gyp1, hits give low values 1.01 | locus YOR080W, strain dia2, hits give low values 0.995 | locus YOR083W, strain WHI5, hits give low values 0.948 | locus YOR106W, strain vam3, hits give low values 0.909 | locus YOR136W, strain idh2, hits give low values 1.04 | locus YOR144C, strain elg1, hits give low values 1.02 | locus YOR184W, strain ser1, hits give low values 1.04 | locus YOR231W, strain MKK1, hits give low values 1.07 | locus YOR265W, strain rbl2, hits give low values 0.983 | locus YOR270C, strain vph1, hits give low values 0.982 | locus YOR290C, strain snf2, hits give low values 0.927 | locus YOR316C, strain cot1, hits give low values 1.02 | locus YPL051W, strain arl3, hits give low values 0.954 | locus YPL055C, strain LGE1, hits give low values 1.06 | locus YPL078C, strain atp4, hits give low values 0.936 | locus YPL106C, strain sse1, hits give low values 0.978 | locus YPL240C, strain hsp82, hits give low values 0.991 | locus YPL256C, strain CLN2, hits give low values 1.04 | locus YPR119W, strain clb2, hits give low values 1.02 | locus YPR141C, strain kar3, hits give low values 1.03 | locus YPR163C, strain tif3, hits give low values 1.03 | locus YPR167C, strain met16, hits give low values 1.02 | strain wtn01, hits give low values 1.05
